# Hit rate of the full screen: of about 5,500 compounds, about 2,000 (36%) were called active. Another 18% or so got no clear call; they are omitted. The list shows a part of the results. Unmarked numbers belong to inactive results. Cut-off read from the data, not from the text of the source: active = normalized growth mostly below about 0.91 (no sharp cut-off); inconclusive = no clear call, values can overlap the other calls; inactive = mostly above about 0.92.
# Experiment: chemical genetic growth profiling, strain panel (AID 1159580);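 note: tested at 20 µM; growth read once vehicle control cultures reached saturation at 30 °C; 1 = growth at the plate median or of vehicle wells; lower values mean less growth of the strain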
# Details: S. cerevisiae deletion strains, growth OD
# [1] = locus YAL013W, strain DEP1, stronger effect = lower value
# [2] = locus YBR229C, strain ROT2, stronger effect = lower value
# [3] = locus YDL101C, strain DUN1, stronger effect = lower value
# [4] = locus YDR150W, strain NUM1, stronger effect = lower value
# [5] = locus YEL061C, strain CIN8, stronger effect = lower value
# [6] = locus YGR078C, strain PAC10, stronger effect = lower value
# [7] = locus YHR030C, strain SLT2, stronger effect = lower value
# [8] = locus YHR087W, strain rtc3, stronger effect = lower value
# [9] = locus YJL187C, strain SWE1, stronger effect = lower value
# [10] = locus YJR043C, strain POL32, stronger effect = lower value
# [11] = locus YJR075W, strain HOC1, stronger effect = lower value
# [12] = locus YLR039C, strain RIC1, stronger effect = lower value
# [13] = locus YLR058C, strain SHM2 (second series), stronger effect = lower value
# [14] = locus YLR085C, strain ARP6, stronger effect = lower value
# [15] = locus YLR262C, strain YPT6, stronger effect = lower value
# [16] = locus YML094W, strain GIM5, stronger effect = lower value
# [17] = locus YMR219W, strain ESC1, stronger effect = lower value
# [18] = locus YMR263W, strain SAP30, stronger effect = lower value
# [19] = locus YNL153C, strain GIM3, stronger effect = lower value
# [20] = locus YNL298W, strain CLA4 (second series), stronger effect = lower value
# [21] = locus YNL322C, strain KRE1, stronger effect = lower value
# [22] = locus YNR030W, strain Alg12, stronger effect = lower value
# [23] = locus YOL006C, strain TOP1, stronger effect = lower value
# [24] = locus YPL055C, strain LGE1, stronger effect = lower value
# [25] = locus YPL241C, strain CIN2, stronger effect = lower value
# [26] = locus YPR135W, strain CTF4, stronger effect = lower value
compound,measurement,setting,value
COc1cc(/C=N\NC(=S)NC2CC3CCC2C3)cc(OC)c1OC (stereo unspecified),normalized growth,[1],0.985
same,normalized growth,[2],1.01
same,normalized growth,[3],1
same,normalized growth,[4],0.998
same,normalized growth,[5],0.994
same,normalized growth,[6],1
same,normalized growth,"locus YGR229C, strain SMI1, stronger effect = lower value",1
same,normalized growth,[7],0.816
same,normalized growth,[8],1.03
same,normalized growth,[9],0.996
same,normalized growth,[10],1.02
same,normalized growth,[11],1.05
same,normalized growth,[12],0.97
same,normalized growth,[13],1.02
same,normalized growth,[14],0.653 (active)
same,normalized growth,[15],1.05
same,normalized growth,[16],0.913
same,normalized growth,[17],1.02
same,normalized growth,[18],0.975
same,normalized growth,[19],1.01
same,normalized growth,[20],0.889
same,normalized growth,[21],1.01
same,normalized growth,[22],0.92
same,normalized growth,[23],0.51 (active)
same,normalized growth,[24],0.923
same,normalized growth,[25],0.898
same,normalized growth,[26],0.843
S=C(N/N=C\c1cccs1)NC1CC2CCC1C2 (stereo unspecified),normalized growth,"locus YAR019C, strain CDC15, stronger effect = lower value",0.943
same,normalized growth,"locus YBL105C, strain PKC1, stronger effect = lower value",0.94
same,normalized growth,"locus YBR135W, strain CKS1, stronger effect = lower value",0.959
same,normalized growth,"locus YBR136W, strain MEC1, stronger effect = lower value",0.95
same,normalized growth,"locus YBR160W, strain CDC28, stronger effect = lower value",0.954
same,normalized growth,"locus YDL017W, strain CDC7, stronger effect = lower value",0.941
same,normalized growth,"locus YDL028C, strain MPS1, stronger effect = lower value",0.958
same,normalized growth,[3],0.952
same,normalized growth,"locus YDL108W, strain KIN28, stronger effect = lower value",0.951
same,normalized growth,"locus YDL132W, strain cdc53, stronger effect = lower value",0.96
same,normalized growth,"locus YDL214C, strain PRR2, stronger effect = lower value",0.913
same,normalized growth,"locus YDR052C, strain DBF4, stronger effect = lower value",0.945
same,normalized growth,"locus YDR054C, strain cdc34, stronger effect = lower value",0.928
same,normalized growth,"locus YDR226W, strain ADK1, stronger effect = lower value",0.937
same,normalized growth,"locus YDR477W, strain SNF1, stronger effect = lower value",0.91
same,normalized growth,"locus YER123W, strain YCK3, stronger effect = lower value",0.938
same,normalized growth,"locus YER133W, strain GLC7, stronger effect = lower value",0.905
same,normalized growth,"locus YFL009W, strain cdc4, stronger effect = lower value",0.934
same,normalized growth,"locus YFL029C, strain CAK1, stronger effect = lower value",0.94
same,normalized growth,"locus YFR003C, strain YPI1, stronger effect = lower value",0.951
same,normalized growth,"locus YFR019W, strain FAB1, stronger effect = lower value",0.956
same,normalized growth,"locus YFR028C, strain CDC14, stronger effect = lower value",0.944
same,normalized growth,"locus YGR040W, strain KSS1, stronger effect = lower value",0.909
same,normalized growth,"locus YGR052W, strain FMP48, stronger effect = lower value",0.921
same,normalized growth,"locus YGR092W, strain DBF2, stronger effect = lower value",0.794
same,normalized growth,[7],0.763 (active)
same,normalized growth,"locus YHR079C, strain IRE1, stronger effect = lower value",0.75
same,normalized growth,"locus YHR082C, strain KSP1, stronger effect = lower value",0.898
same,normalized growth,"locus YHR205W, strain SCH9, stronger effect = lower value",0.732
same,normalized growth,"locus YIL147C, strain SLN1, stronger effect = lower value",0.956
same,normalized growth,"locus YJL095W, strain BCK1, stronger effect = lower value",0.89
same,normalized growth,"locus YJL128C, strain PBS2, stronger effect = lower value",0.957
same,normalized growth,"locus YJL157C, strain FAR1, stronger effect = lower value",0.885
same,normalized growth,"locus YJR016C, strain ILV3, stronger effect = lower value",0.945
same,normalized growth,"locus YJR066W, strain TOR1 (second series), stronger effect = lower value",0.87
same,normalized growth,"locus YJR066W, strain TOR1, stronger effect = lower value",0.908
same,normalized growth,"locus YKL048C, strain ELM1, stronger effect = lower value",0.934
same,normalized growth,"locus YKL067W, strain YNK1, stronger effect = lower value",0.95
same,normalized growth,"locus YKL101W, strain HSL1, stronger effect = lower value",0.949
same,normalized growth,"locus YKL193C, strain SDS22, stronger effect = lower value",0.947
same,normalized growth,"locus YKL203C, strain TOR2, stronger effect = lower value",0.978
same,normalized growth,"locus YLR113W, strain HOG1, stronger effect = lower value",0.788 (active)
same,normalized growth,"locus YLR133W, strain CKI1, stronger effect = lower value",0.913
same,normalized growth,"locus YLR403W, strain SFP1, stronger effect = lower value",0.787
same,normalized growth,"locus YML070W, strain DAK1, stronger effect = lower value",0.927
same,normalized growth,"locus YMR001C, strain CDC5, stronger effect = lower value",0.944
same,normalized growth,"locus YMR205C, strain PFK2 (second series), stronger effect = lower value",0.946
same,normalized growth,"locus YMR277W, strain FCP1, stronger effect = lower value",0.946
same,normalized growth,"locus YNL006W, strain LST8, stronger effect = lower value",0.957
same,normalized growth,"locus YNL020C, strain ARK1, stronger effect = lower value",0.918
same,normalized growth,"locus YNL161W, strain CBK1, stronger effect = lower value",0.936
same,normalized growth,"locus YNL183C, strain NPR1, stronger effect = lower value",0.967
same,normalized growth,"locus YNL207W, strain RIO2, stronger effect = lower value",0.929
same,normalized growth,"locus YNL222W, strain SSU72, stronger effect = lower value",0.936
same,normalized growth,"locus YNL307C, strain MCK1 (second series), stronger effect = lower value",0.842
same,normalized growth,"locus YOL078W, strain AVO1, stronger effect = lower value",0.939
same,normalized growth,"locus YOL136C, strain PFK27, stronger effect = lower value",0.881
same,normalized growth,"locus YOR061W, strain CKA2, stronger effect = lower value",0.948
same,normalized growth,"locus YOR119C, strain RIO1, stronger effect = lower value",1.01
same,normalized growth,"locus YOR231W, strain MKK1, stronger effect = lower value",0.935
same,normalized growth,"locus YOR329C, strain SCD5, stronger effect = lower value",0.949
same,normalized growth,"locus YPL031C, strain PHO85, stronger effect = lower value",0.879
same,normalized growth,"locus YPL153C, strain RAD53, stronger effect = lower value",0.88
same,normalized growth,"locus YPL204W, strain HRR25, stronger effect = lower value",0.842
same,normalized growth,"locus YPL209C, strain IPL1, stronger effect = lower value",0.943
same,normalized growth,"locus YPL256C, strain CLN2, stronger effect = lower value",0.736 (active)
same,normalized growth,"locus YPR025C, strain CCL1, stronger effect = lower value",0.959
same,normalized growth,"locus YPR106W, strain ISR1, stronger effect = lower value",0.953
same,normalized growth,"locus YPR111W, strain DBF20, stronger effect = lower value",0.953
same,normalized growth,"strain NNK1, stronger effect = lower value",0.947
same,normalized growth,"strain TSCII, stronger effect = lower value",0.932
COc1cc(C=Nc2ccc(F)cc2)cc(OC)c1OC,normalized growth,[1],0.995
same,normalized growth,[2],0.978
same,normalized growth,[3],1
same,normalized growth,[4],0.896
same,normalized growth,[5],0.986
same,normalized growth,[6],1
same,normalized growth,[7],1.02
same,normalized growth,[8],1.01
same,normalized growth,[9],0.998
same,normalized growth,[10],1.01
same,normalized growth,[11],0.954
same,normalized growth,"locus YKL190W, strain CNB1, stronger effect = lower value",0.98
same,normalized growth,[12],0.983
same,normalized growth,[13],1.02
same,normalized growth,[14],0.965
same,normalized growth,[15],0.98
same,normalized growth,[16],0.988
same,normalized growth,[17],0.985
same,normalized growth,[18],1.01
same,normalized growth,"locus YMR307W, strain GAS1, stronger effect = lower value",0.938
same,normalized growth,[19],1.01
same,normalized growth,[20],1
same,normalized growth,[21],0.979
same,normalized growth,[22],0.979
same,normalized growth,[23],1
same,normalized growth,[24],1.02
same,normalized growth,[25],0.997
same,normalized growth,[26],1.11

# Source: PubChem BioAssay AID1159580 (chemical genetic matrix, 2015)
